From PubChem
3T3 cytotox – NIH 3T3 cell cytotoxicity. actives 4.3% (n = 94,000). Potency, µM (highest dose often 96.7 µM), for inactives: top-dose activity change, negative = cytotoxicity, actives largely listed as inhibitors. NIH 3T3 viability, CellTiter-Glo ATP luminescence, 48-72 h; note: potency is the fitted concentration of half-maximal effect; nearly all actives have a fitted effect of over 55% in size
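Cells were seeded at 400 per well, treated with pin-transferred compound, and kept 48 or 72 hr at 37 °C before CellTiter-Glo addition and luminescence imaging of cellular ATP.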
IP6K1 inh – IP6K1 kinase inhibition; IP6K1 kinase, ADP-Glo luminescence, 2 h; stronger effect = lower value; activity change, % (series mostly up to about 58 µM); actives 0.81% (n = 140,000); AID 1645851; in the data active = activity change below about -25%
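ADP-Glo luminescence measures ADP made by human IP6K1 during a 2 h RT reaction with ATP/IP6 (mix at 1.3 mM/130 uM); top library doses 57.5 and 19.1 uM final.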
FLuc inh – inhibitors of firefly (Photinus pyralis) luciferase. P08659. purified P. pyralis luciferase, luminescence, biochemical. Potency, µM (top dose mostly 115 µM), most hits filed as inhibitors. actives 2.5% (n = 76,000); note: potency is the fitted concentration of half-maximal effect; nearly all actives have a fitted effect of over 65% in size
Target sequence (P08659 whole entry, looked up): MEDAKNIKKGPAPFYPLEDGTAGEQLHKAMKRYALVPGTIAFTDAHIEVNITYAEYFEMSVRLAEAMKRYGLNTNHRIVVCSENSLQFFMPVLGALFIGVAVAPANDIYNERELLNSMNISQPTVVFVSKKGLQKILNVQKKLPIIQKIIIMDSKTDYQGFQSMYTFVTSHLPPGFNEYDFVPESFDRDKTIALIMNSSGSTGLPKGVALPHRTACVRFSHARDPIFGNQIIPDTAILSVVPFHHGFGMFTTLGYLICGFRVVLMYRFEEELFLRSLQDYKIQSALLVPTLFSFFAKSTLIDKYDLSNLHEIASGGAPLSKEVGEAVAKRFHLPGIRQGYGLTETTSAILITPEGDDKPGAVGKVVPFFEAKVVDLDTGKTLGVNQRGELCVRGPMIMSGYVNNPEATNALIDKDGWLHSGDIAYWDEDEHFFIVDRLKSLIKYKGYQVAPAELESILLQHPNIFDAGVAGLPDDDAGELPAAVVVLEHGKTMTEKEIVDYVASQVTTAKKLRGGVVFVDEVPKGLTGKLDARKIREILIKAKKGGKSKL
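Luminescence read by CCD imaging after purified firefly luciferase (10nM final) was added to substrate buffer holding 10uM D-luciferin and 10uM ATP, pH 7.5, pre-dosed with compound.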
SNCA expr inhib – inhibitors of alpha-synuclein (SNCA) gene expression. HEK-293 SNCA-luciferase knock-in, luminescence, 24 h. Potency, µM (series often up to 57.2 µM), for inactives: top-dose activity change, negative = inhibition, usual class: inhibitors. actives 0.17% (n = 140,000). AID 1671194;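 note: potency is the fitted concentration of half-maximal effect; plate controls were DMSO cells for no effect and cell-free wells for full effect; nearly all actives have a fitted effect of over 45% in size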
HEK293 viab – counter-screen for SNCA expression inhibitors: cell viability | HEK-293-SNCA-luc viability, GF-AFC fluorescence, 24 h | Potency, µM (doses to about 57.1 µM), for inactives: at the top dose activity change, negative = cytotoxicity, actives largely listed as cytotoxic | actives 0.12% (n = 150,000) | AID 1671193;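 note: potency is the fitted concentration of half-maximal effect; 0% = DMSO-treated cells and -100% = medium-only wells without cells; nearly all actives have a fitted effect of over 30% in size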
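HEK-293-SNCA-luc cells (1500/well) plated 24 h, then exposed 24 h to a dilution series; GF-AFC added 30 min at 37C, fluorescence 405/540 nm; normalised to medium-only and DMSO wells, Hill fit.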
HEK cytotox – HEK 293 cell cytotoxicity | HEK 293 viability, ATP luminescence (CellTiter-Glo), 48-72 h | actives 6.6% (n = 94,000) | Potency, µM (highest dose often 115 µM), without a hit: at the highest dose activity change, negative = cytotoxicity, most hits filed as inhibitors | AID 1345083; note: potency is the fitted concentration of half-maximal effect; nearly all actives have a fitted effect of over 60% in size
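HEK 293 cells at 250 cells/well were exposed to compounds by pintool transfer for 48 or 72 hr at 37 degree Celsius, 5% CO2. Viability was read as ATP-coupled luminescence with CellTiter-Glo after 10 min at room temperature.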
* = called active by the depositor; i = inactive; ? = inconclusive; . = no result shown; [ ] = dose if it differs, or a comment. Rows were chosen to be rich in hits. Some 7.3% of all compounds tested hit in one or more screens of this group. Unless noted, calls come from the whole dose curve; as a rule, active = well fitted curve in the direction sought with a large enough effect; inconclusive = small, poorly fitted or top-dose-only effect, or another doubt; inactive = no such curve, though single readings can be large; an effect the other way counts as inactive or inconclusive. Unless noted, % is set by controls: 0 for no effect and ±100 for the full control effect.

SMILES	3T3 cytotox	IP6K1 inh	FLuc inh	SNCA expr inhib	HEK293 viab	HEK cytotox
O=C1OC[C@@H]2CCN(Cc3cccc(Cl)c3)Cc3ccc(F)cc3N12	?	-1.5	i	-19.1%[87.6 µM]	-15.0%[87.6 µM]	?
O=C(Cc1cccc(F)c1)N1CCOCC12CCN(Cc1ccccc1)CC2	100µM*	6.2	i	-25.2%[87.6 µM]	2.2%[87.6 µM]	?
Cc1noc(C)c1CN1C[C@H]2[C@H](C1)[S+](=O)([O-])C(C)(C)C(=O)N2Cc1ccccc1F	?	12.0	i	7.1%	3.8%	2.9%
COc1cccc(-c2cccc(C(=O)N3CCN([S+](=O)([O-])c4c(C)noc4C)CC3)c2)c1	-16.6%	2.9	.	1.8%	5.2%[12.5 µM]	?
COC1CCOC2(CCN(C(=O)c3cc(C)nn3C)CC2)C1 (configuration not stated)	4.4%	8.9	i	-18.4%	-5.2%[12.5 µM]	-10.2%
COC[C@@H]1CN(C(=O)c2ccc(C#N)cc2)C[C@H]1c1nc(C2CC2)no1	-9.3%	6.7	i	6.7%	-13.2%	0.1%
O=C(OCc1ccccc1)N1CCOCC12CCN(Cc1nccs1)CC2	?	-10.5	i	11.9%[87.6 µM]	-15.3%[87.6 µM]	?
CCC(=O)N1CCc2c(C(=O)NCC(C)C)cccc21	-10.6%	-5.1	i	-15.5%	-6.4%	3.9%
Nc1cc(C(=O)N2CCc3onc(-c4ccc(-c5ccccc5)cc4)c3C2)[nH]n1	?	-11.2	?	-3.4%	?	17.8µM*
CC(=O)Nc1ccc2c(c1)nc1n2[C@@H](CNC(=O)NC(C)C)COC1	3.5%[138 µM]	-8.4	i	-3.6%[87.6 µM]	-9.4%[87.6 µM]	i
C=CCOc1c(OC)ccc2c1CN(CC=C)C(=O)CCN2CC(O)COc1ccc(OC)cc1 (configuration not stated)	?	10.6	.	.	.	?
O=C(c1ccncc1)N1CCC2(CC1)CC(c1cccc(C(F)(F)F)c1)=NO2	-23.0%	9.8	.	.	.	89.1µM*
CC(Oc1ccccc1)C(=O)N1CCC(n2cc(-c3nc(-c4ccccc4)no3)nn2)CC1 (configuration not stated)	?	10.9	i	?	?	20µM*
COc1ccccc1Nc1ccnc(N2CCN(C(=O)c3ccccc3)CC2)n1	35.5µM*	5.0	.	-20.9%	-10.2%	?
Cc1nn2c(c1-c1ccccc1C(N)=O)N(C(=O)Cc1cccc(F)c1)CCC2	?	9.0	i	16.8%[87.6 µM]	-0.5%[87.6 µM]	-15.6%[172 µM]
CN(Cc1ccccc1)C(=O)C[C@@H]1CCNC[C@@H]1Cc1cc(CC2CCCCC2)on1	44.7µM*	3.7	i	?	-29.9%[87.6 µM]	28.2µM*
O=C([C@@H]1C[C@H](F)CN1C(=O)Nc1cccc(C(F)(F)F)c1)N1CCc2ccccc2C1	22.4µM*	-5.1	i	?	-26.0%	31.6µM*
O=C(CCn1ccn2nc3c(c2c1=O)CCCC3)NC1CCCC1	-4.9%	-8.8	i	-6.5%	0.7%	-20.5%
O=C(NCc1ccccc1F)c1cc2n(n1)CC(c1ccc(Cl)cc1)OC2 (configuration not stated)	?	-7.2	i	-22.0%	0.5%	?
Cn1nc(C(=O)NC2CC2)c2c1CN(C(=O)c1cccs1)C2	-20.0%	13.3	.	11.1%	0.5%	-15.4%
Cc1cc(C)c(CNC(=O)c2nc(-c3cccnc3)cc3c2ccn3C(C)C)c(=O)[nH]1	?	9.9	i	3.4%[87.6 µM]	-16.2%[87.6 µM]	100µM*
CCOCc1nc(C2CCCN2S(=O)(=O)c2ccccc2C)no1 (configuration not stated)	-6.0%	-3.9	.	6.7%	8.7%	1.0%
O=C(Cc1ccccc1)N1CCC2(CC1)CC(c1cccc(C(F)(F)F)c1)=NO2	?	-3.2	.	.	.	44.7µM*
CCN(CC1CCN(C2CCN(C)CC2)CC1)C(=O)c1ccc(-c2ccccc2)cc1	28.2µM*	-3.6	i	-10.7%	2.3%	22.4µM*
CC1CCCCN1CCCNC(=O)c1cc2c(s1)CN(C1CCCC1)C2 (configuration not stated)	?	18.8	?	48.1%	1.1%	79.4µM*
SMILES	3T3 cytotox	IP6K1 inh	FLuc inh	SNCA expr inhib	HEK293 viab	HEK cytotox
CN(C)[C@@H]1CN(C2CCCCC2)CC[C@@H]1CO	1.8%	4.9	i	16.0%	0.2%[12.5 µM]	i
Cc1cccc(-c2cccc(CN3CCC(N[S+](=O)([O-])c4ccccc4)CC3)c2)c1	25.1µM*	-7.3	.	?	?	28.2µM*
COc1cccc(CN2Cc3nc(OCc4ccc(F)cc4)ccc3OCC2=O)c1	?	-12.0	i	-26.3%[87.6 µM]	-17.9%[87.6 µM]	100µM*
COC(=O)c1ccc(CN2C(=O)[C@@H]3C[C@@H](O)CN3C3(CN(Cc4ccc(OC)c5ccccc45)C3)C2=O)cc1	79.4µM*	-4.9	i	-29.5%	-20.5%	?
Cc1ccc(CN2CCC3(CC2)COCCN3C(=O)OCc2ccccc2)o1	44.7µM*	-2.6	i	?	-18.1%[87.6 µM]	28.2µM*
CNC(=O)[C@@H]1C[C@H](Oc2cccnc2)CN1C(=O)c1noc(C)c1Cc1c(C)noc1C	-8.9%	11.3	.	-5.6%	1.1%	i
COc1cccc(-c2ccc(CN3CCCC(NC(=O)NC(C)C)C3)cc2)c1 (configuration not stated)	?	4.4	.	.	.	?
O=C(c1cccc(F)c1)N1CCC(n2cc(-c3nc(-c4ccccc4)no3)nn2)C1 (configuration not stated)	?	4.9	i	-18.3%	?	?
CCN1CCN(C(=O)c2nc3sccn3c2-c2ccccc2)CC1	-3.3%[138 µM]	8.0	.	-2.9%[87.6 µM]	-1.6%[87.6 µM]	-0.4%[172 µM]
COc1ccc(Cn2nc(-c3ccccc3)nc2C2CCC(=O)NC2)cc1 (configuration not stated)	-15.3%	2.0	35.5µM*	101.8%	-17.4%	?
CCCn1ncnc1C(C)Nc1cc(C(C)C)nc2cc(C)nn12 (configuration not stated)	35.5µM*	-13.1	i	-9.7%	-4.2%	?
COc1ccc(CNC(=O)O[C@H]2COCCN(c3nc4ccccc4s3)C2)cc1	?	11.9	i	?	-16.7%[87.6 µM]	89.1µM*
CC(C)(C)CC(=O)Nc1ccc([C@H]2OCC(=O)N(Cc3ccc(F)cc3)[C@@H]2CO)cc1	?	-3.2	i	-24.2%[87.6 µM]	1.1%[87.6 µM]	?
Cc1noc2c(NC3CCN(C)CC3)cc(-c3ccccn3)nc12	?	-7.6	i	41.6%[87.6 µM]	8.3%[87.6 µM]	112µM*
CCN(Cc1noc(C)n1)C(=O)c1coc(COc2ccc3c(c2)OCO3)n1	-23.4%	-2.5	i	-9.4%	-7.6%	-27.7%
CC(C)NC(=O)c1cc(C(C)(C)C)c2cccn2n1	-5.6%[138 µM]	-4.4	.	27.1%[87.6 µM]	2.1%[87.6 µM]	-11.0%[172 µM]
FC(F)(F)c1ccc2nc([C@H]3CCN(Cc4ccccn4)C3)[nH]c2c1	?	16.4	?	99.6%[87.6 µM]	-1.5%[87.6 µM]	44.7µM*
